BoNT-F LC inh – BoNT/F light chain protease inhibitors, primary screen, biochemical, flow cytometry, MLPCN library; inhibition, % at 10 µM; 360,000 tested, 0.22% active; Botulinum neurotoxin type F light chain protease (Clostridium botulinum); AID 588497, 2011; Multiplex microsphere protease cleavage assay; in the data active = inhibition above about 35%, passing the limit was not always enough; inconclusive = no clear call, values can overlap the other calls
SSB-PriA inh – inhibitors of Klebsiella pneumoniae PriA binding to SSB C-terminal tail, primary screen, biochemical, AlphaScreen; PriA–SSB C-terminal tail interaction (Klebsiella pneumoniae); AlphaScreen SSBct-PriA binding, biotinylated peptide; inhibition, % at 33 µM; 430,000 tested, 0.6% active; AID 1272365, 2023; in the data active = inhibition mostly above about 37%, no sharp cut-off; inactive = mostly below about 20%
BoNT A protease – BoNT/A light chain protease inhibitors, primary screen, biochemical, flow cytometry, MLPCN library; Botulinum neurotoxin type A light chain protease (Clostridium botulinum A str. ATCC 3502); multiplex microsphere protease substrate cleavage; inhibition, % at 10 µM; 360,000 tested, 0.17% active; AID 588499, 2011
Anthrax LF prot – Bacillus anthracis LF protease inhibitors, primary screen, biochemical, multiplex microsphere, MLPCN library | Lethal factor (Bacillus anthracis), P15917 | 360,000 tested, 0.12% active | inhibition, % at 10 µM | AID 588501, 2011 | multiplex microsphere protease cleavage assay
Target sequence (P15917 whole entry, looked up): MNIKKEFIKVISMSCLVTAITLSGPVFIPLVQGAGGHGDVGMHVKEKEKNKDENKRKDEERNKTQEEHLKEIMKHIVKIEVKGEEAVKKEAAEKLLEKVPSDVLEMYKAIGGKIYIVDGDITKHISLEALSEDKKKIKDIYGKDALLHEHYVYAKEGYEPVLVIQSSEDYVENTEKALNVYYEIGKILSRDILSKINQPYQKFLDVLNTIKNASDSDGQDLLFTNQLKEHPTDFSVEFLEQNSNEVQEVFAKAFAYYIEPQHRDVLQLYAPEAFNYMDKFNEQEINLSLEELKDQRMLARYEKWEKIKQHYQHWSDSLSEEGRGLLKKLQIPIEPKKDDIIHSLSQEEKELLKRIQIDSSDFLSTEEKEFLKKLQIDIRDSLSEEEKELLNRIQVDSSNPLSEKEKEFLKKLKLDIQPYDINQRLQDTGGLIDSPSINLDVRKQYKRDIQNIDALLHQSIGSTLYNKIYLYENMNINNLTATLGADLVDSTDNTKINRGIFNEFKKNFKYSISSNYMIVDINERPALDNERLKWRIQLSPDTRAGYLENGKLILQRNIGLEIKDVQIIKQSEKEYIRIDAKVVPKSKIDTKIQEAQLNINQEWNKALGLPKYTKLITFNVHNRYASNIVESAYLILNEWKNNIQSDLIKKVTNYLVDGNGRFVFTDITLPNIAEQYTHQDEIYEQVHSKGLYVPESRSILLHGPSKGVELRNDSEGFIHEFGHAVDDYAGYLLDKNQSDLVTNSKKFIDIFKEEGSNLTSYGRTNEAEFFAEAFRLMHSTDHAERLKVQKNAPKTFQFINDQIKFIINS
Autofluor counter – compound fluorescence in toxin protease inhibitor counterscreen | 360,000 tested, 3.1% active | AID 624483 | fluorescence intensity (concentration not given with the values) | compound autofluorescence counterscreen, microsphere flow cytometry; hits give high values; in the data active = fluorescence intensity above about 16000; inconclusive = no clear call, values can overlap the other calls
Of the large screens only hits and unclear results are named; the others gave an inactive call. Sampled rows, rich in hits. Any-hit rate of the full collection: about 3.1%. Cut-off read from the data, not from the text of the source, unless noted: active = inhibition above about 30%; inconclusive = no clear call, values can overlap the other calls; inactive = below that.

O=C(CN(C(=O)Cn1nnc(-c2ccccc2F)n1)c1cccc2c1CCCC2)NCc1ccccc1	BoNT-F LC inh inconclusive, BoNT A protease inconclusive, Autofluor counter inconclusive
CC(C)N(CCSc1ccc(NC(=O)C2CC2)nn1)C(C)C	none (no result: BoNT-F LC inh, BoNT A protease, Anthrax LF prot, Autofluor counter)
COc1nc(OCC(N)=NO)nc(N2CCOCC2)n1	none (no result: BoNT-F LC inh, BoNT A protease, Anthrax LF prot, Autofluor counter)
Cn1cccc1-c1nc2ccc(NC(=O)c3ccccc3)cc2[nH]1	none
CCCN1CCCc2cc(CCNS(=O)(=O)Cc3ccc(F)cc3)ccc21	SSB-PriA inh 77 (no result: BoNT-F LC inh, BoNT A protease, Anthrax LF prot, Autofluor counter)
c1ccc(-c2nnc(SCc3nc4ccccc4[nH]3)n2Cc2ccco2)nc1	SSB-PriA inh 88
COC(=O)C(C)n1nc(C)n(-c2ccc(C)cc2)c1=O (stereo not drawn)	Autofluor counter 22187
O=C(NCCN1CCOCC1)C(=O)NCC(c1ccco1)S(=O)(=O)c1ccc(F)cc1 (stereo not drawn)	none (no result: BoNT-F LC inh, BoNT A protease, Anthrax LF prot, Autofluor counter)
O=S1(=O)CCN(C2CCCC2)CC1	none (no result: SSB-PriA inh)
COc1ccccc1OCc1nnc(SCCN2CCOCC2)o1	BoNT A protease inconclusive, Autofluor counter 22558
CC1(C)OC(=O)C(=NNc2ccc(Cl)cc2)C(=O)O1	Autofluor counter 22457
O=C(NCc1ccc(F)cc1)c1cccc2c1C(=O)c1ccc(N3CCC(Cc4ccccc4)CC3)cc1S2(=O)=O	Anthrax LF prot 33
CC(=O)N1N=C2c3ccccc3CCC2C1c1ccc(F)cc1 (stereo not drawn)	none
O=C(c1cnc2n(c1=O)CCS2)N(c1ccccc1)C1CCCCC1	none
N#Cc1cccnc1N1CCC(CNC(=O)COc2ccccc2F)CC1	none (no result: BoNT-F LC inh, BoNT A protease, Anthrax LF prot, Autofluor counter)
Cc1cc(N)nc(Nc2ccc(Nc3ccccc3)cc2)n1	SSB-PriA inh 41.0 (no result: BoNT-F LC inh, BoNT A protease, Anthrax LF prot, Autofluor counter)
O=S(CC(O)COCc1ccc(Cl)cc1)c1ccccn1 (stereo not drawn)	Autofluor counter 21318
CC(C)CS(=O)(=O)Nc1ccc2c(c1)CCCN2C(=O)c1ccccc1	none (no result: BoNT-F LC inh, BoNT A protease, Anthrax LF prot, Autofluor counter)
O=C(COc1ccc(-c2ccccc2)cc1)N1CCN(S(=O)(=O)Cc2ccccc2)CC1	Autofluor counter 16462
Oc1ccc(CN2CCN(c3ccccc3)CC2)c2cccnc12	none
Fc1ccc(CN2CCCCCCC2)cc1F	Autofluor counter 16629
COC(=O)CSc1nc(C)c(C(C)=O)cc1C#N	BoNT A protease inconclusive, Autofluor counter 20891
C=CCSc1nnc(-c2ccc(Cl)cc2Cl)o1	Autofluor counter 17125
COc1cc(/C=N/N2CCN(Cc3ccc(Cl)cc3)CC2)cc(Br)c1O	BoNT-F LC inh 36 (no result: SSB-PriA inh)
COc1ccc(N2C(C(C)=O)=NN(c3ccccc3)C2c2cccs2)cc1 (stereo not drawn)	none (no result: SSB-PriA inh)
NC(N)=NN=C1c2ccccc2-c2ccccc21	BoNT-F LC inh 82, Anthrax LF prot 49
Cc1ccc(C(=O)OCn2ncc(Cl)c(Cl)c2=O)cc1	Autofluor counter 17159
CN(C)C=Nc1ncc(C(=O)c2ccccc2)s1	none (no result: BoNT-F LC inh, BoNT A protease, Anthrax LF prot, Autofluor counter)
CC1CCCCC1=NNC(=S)NCCc1ccccc1 (stereo not drawn)	SSB-PriA inh 44 (no result: BoNT-F LC inh, BoNT A protease, Anthrax LF prot, Autofluor counter)
OC(COCCOc1ccc(Cl)cc1)CSc1ccccn1 (stereo not drawn)	none (no result: BoNT-F LC inh, BoNT A protease, Anthrax LF prot, Autofluor counter)
COC(=O)c1cc(-c2ccccc2)sc1N	none
COc1ccc(-c2oc(NC(=O)CCl)c(C#N)c2-c2ccc(OC)cc2)cc1	none
CCn1c2ccccc2c2cc(NC(=O)CSc3nnc(-c4ccccc4OC)n3N)ccc21	BoNT A protease inconclusive, Autofluor counter 17821
Cc1c(S(=O)(=O)N2CCN(c3cccc(C(F)(F)F)c3)CC2)c(=O)n(C)c(=O)n1C	none
CC(C)C(=O)N1CCN(C2=NS(=O)(=O)c3ccccc32)CC1	none
Cc1ccc(-n2c3c(c(=O)[nH]c2=O)C(NS(=O)(=O)c2ccc(C)cc2)(C(F)(F)F)C(=O)N3)cc1 (stereo not drawn)	none
O=C(c1ccccc1F)N1CCCC(c2nnc(Cc3ccc(F)cc3)o2)C1 (stereo not drawn)	none (no result: BoNT-F LC inh, BoNT A protease, Anthrax LF prot, Autofluor counter)
CC(C)NC(=O)c1cc(-n2cnnc2)ccc1Cl	Autofluor counter 20045
CCc1cccc(C)c1NC(=S)NCc1ccc2[nH]c(C)cc2c1	SSB-PriA inh 42, BoNT A protease 40
CCOC(=O)N1CCN(C(=O)CN2CC(c3nc(C4CC4)no3)C2)CC1	none (no result: BoNT-F LC inh, BoNT A protease, Anthrax LF prot, Autofluor counter)
O=Cc1ccccc1OC(=O)c1ccccc1Br	none (no result: BoNT-F LC inh, BoNT A protease, Anthrax LF prot, Autofluor counter)
CCN1Cc2c(/C=C/c3ccccc3)nc3ccc(OC)cc3c2N(c2cccc(Cl)c2)C1	BoNT A protease 53
O=c1cc(Cn2ccnc2)c2cc3c(cc2o1)CCC3	none
O=C(Nc1ccccn1)c1cc(-n2cnnc2)ccc1Cl	none

Source: PubChem
